Source: PubChem BioAssay (Tox21)
Unmarked numbers belong to inactive results. Results filed as inconclusive are left out. Where a call stands in place of a potency, no number is given. Active and inactive are the calls of the source. Unless noted, the call rests on the fitted dose curve; in most records, active means well fitted curve in the direction sought with a large enough effect in the repeat runs; inconclusive means weak or mixed curves; inactive means no such curve, though single readings can be large; an effect the other way counts as inactive or inconclusive.

Key:
[1] = qHTS RealTime-Glo MT Cell Viability Assay in HEK293 cells - 0 hour (AID 1224880); further: top concentration of the series differs between compounds; nearly all actives have a fitted effect of over 45% in size
Outline: (§1)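 Luminescence readout at each listed time point; HEK293, 600 cells/well, RealTime-Glo MT reagent added with cells; compounds pinned (23 nL in DMSO) after 5 h at 37 C; continuous culture at 37 C.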

[2] = A CellTox Green Cytotoxicity Assay to monitor cytotoxicity in HEK293 cells - 32 hour (AID 1224881); further: nearly all actives have a fitted effect of over 40% in size
Outline: (§2)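 Read-out: fluorescence of a cell-impermeant cyanine dye staining DNA of dead cells, proportional to cytotoxicity. HEK293, 600 cells/well with reagent, compound (23 nL DMSO) added after 5 h; reads at 0, 8, 16, 24, 32, 40 h.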

[3] = A CellTox Green Cytotoxicity Assay to monitor cytotoxicity in HepG2 cells - 0 hour (AID 1224882); further: nearly all actives have a fitted effect of over 35% in size
Outline: (§3)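 HepG2, 600 cells/well premixed w/ CellTox Green; 5 h settle, 37 C/5% CO2; pintool cpd add (DMSO); 37 C, 40 h; fluorescence read at 0, 8, 16, 24, 32, 40 h.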

[4] = A CellTox Green Cytotoxicity Assay to monitor cytotoxicity in HepG2 cells - 32 hour (AID 1224883); further: nearly all actives have a fitted effect of over 50% in size
Outline: as §3

[5] = A CellTox Green Cytotoxicity Assay to monitor cytotoxicity in HEK293 cells - 8 hour (AID 1224884); further: nearly all actives have a fitted effect of over 35% in size
Outline: as §2

[6] = qHTS RealTime-Glo MT Cell Viability Assay in HepG2 cells - 16 hour (AID 1224885); further: nearly all actives have a fitted effect of over 50% in size
Outline: (§4)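 Tox21 10K library screened in qHTS format on HepG2 cells carrying RealTime-Glo reagents. Compounds were added after a 5 h preincubation, and the luminescent signal from continuous culture was measured repeatedly during 40 h treatment.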

[7] = qHTS RealTime-Glo MT Cell Viability Assay in HEK293 cells - 24 hour (AID 1224886); further: top concentration of the series differs between compounds; nearly all actives have a fitted effect of over 50% in size
Outline: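 Luminescence generated by NanoLuc from substrate produced by living HEK293 cells served as the viability signal. Each value reflects the reading at its stated time point during continuous 40 h compound exposure at 37 C.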

[8] = qHTS RealTime-Glo MT Cell Viability Assay in HEK293 cells - 8 hour (AID 1224887); further: top concentration of the series differs between compounds; nearly all actives have a fitted effect of over 50% in size
Outline: as §1

[9] = A CellTox Green Cytotoxicity Assay to monitor cytotoxicity in HEK293 cells - 16 hour (AID 1224888); further: nearly all actives have a fitted effect of over 35% in size
Outline: as §2

[10] = qHTS RealTime-Glo MT Cell Viability Assay in HepG2 cells - 0 hour (AID 1224889); further: nearly all actives have a fitted effect of over 50% in size
Outline: as §4

[11] = A CellTox Green Cytotoxicity Assay to monitor cytotoxicity in HepG2 cells - 8 hour (AID 1224890); further: nearly all actives have a fitted effect of over 45% in size
Outline: as §3

[12] = qHTS assay to identify small molecule antagonists of the estrogen receptor alpha (ER-alpha) signaling pathway using the BG1 cell line in the presence of 0.1 nM 17-beta-estradiol - cell viability counter screen (AID 1259241); further: nearly all actives have a fitted effect of over 40% in size
Outline: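 VM7Luc4E2 cells (endogenous full-length ER-alpha, 4xERE-luciferase), cultured 5 days in charcoal-stripped serum, exposed to compounds with 0.1 nM 17beta-estradiol (final) for 22 hr at 37C. Viability read in same wells as live-cell protease fluorescence after 30 min.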

[13] = qHTS assay to identify small molecule antagonists of the androgen receptor (AR) signaling pathway using the MDA cell line in the presence of 0.5 nM R1881 - cell viability counter screen (AID 1259242); further: nearly all actives have a fitted effect of over 45% in size
Outline: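 Live-cell protease fluorescence, CellTiter-Fluor, 30 min at 37C. Cells: MDA-kb2, 3,000/well, preincubated 5 hr. Compounds plus 0.5 nM R1881 final, 16 hr, 37C, 0% CO2.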

[14] = target: Estrogen receptor (Homo sapiens) (UniProt P03372); experiment: qHTS assay to identify small molecule antagonists of the estrogen receptor alpha (ER-alpha) signaling pathway using the BG1 cell line in the presence of 0.1 nM 17-beta-estradiol (AID 1259244); further: nearly all actives have a fitted effect of over 50% in size
Sequence of Estrogen receptor (Homo sapiens) (P03372 whole entry, looked up): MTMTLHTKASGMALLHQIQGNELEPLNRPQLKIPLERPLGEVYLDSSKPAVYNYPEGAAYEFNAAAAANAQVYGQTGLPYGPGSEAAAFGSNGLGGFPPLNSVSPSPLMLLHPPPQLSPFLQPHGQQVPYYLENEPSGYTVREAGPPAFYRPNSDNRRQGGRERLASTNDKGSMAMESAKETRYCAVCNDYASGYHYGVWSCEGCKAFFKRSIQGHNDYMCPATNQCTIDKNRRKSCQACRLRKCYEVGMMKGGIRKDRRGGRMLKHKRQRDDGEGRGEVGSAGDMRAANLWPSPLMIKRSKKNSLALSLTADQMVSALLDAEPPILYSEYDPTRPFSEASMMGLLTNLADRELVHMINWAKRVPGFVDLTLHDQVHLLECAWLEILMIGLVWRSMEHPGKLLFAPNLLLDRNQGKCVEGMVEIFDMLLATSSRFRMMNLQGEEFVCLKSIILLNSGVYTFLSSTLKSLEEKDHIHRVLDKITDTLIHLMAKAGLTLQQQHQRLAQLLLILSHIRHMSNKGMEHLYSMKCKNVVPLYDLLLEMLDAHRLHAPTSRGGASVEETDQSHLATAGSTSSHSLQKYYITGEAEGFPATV
Outline: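 Luminescence after ONE-Glo (30 min, room temperature) measured ERE-luciferase activity in VM7Luc4E2 cells treated 22 h with compound and 0.1 nM final 17beta-estradiol as stimulator.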

[15] = qHTS assay to identify small molecule phospholipidosis (PLD) inducers (AID 1259344; active means well fitted curve in the direction sought with a large enough effect; an effect the other way counts as inactive or inconclusive)
Outline: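 Accumulated phospholipid, stained red by LipidTOX during 24 h compound treatment of HepG2 cells at 37 C, is quantified from images as pit number and intensity, normalised per cell using Hoechst-stained nuclei.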

[16] = qHTS assay to identify small molecule HDAC inhibitors (AID 1259364);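 further: wild-type HCT-116 cells with endogenous class I/II HDAC activity; top concentration of the series differs between compounds; nearly all actives have a fitted effect of over 45% in size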
Outline: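 HCT-116 (wild type), 1,500 cells/well, overnight; compound 2 hr 37C 5% CO2; HDAC-Glo I/II reagent 30 min RT; luminescence readout.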

[17] = qHTS assay to identify small molecule HDAC inhibitors - cell viability counter screen (AID 1259365)
Outline: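 Wild-type HCT-116 cells, 1,500/well, cultured overnight, then compound-treated 2 h at 37 C. Viability measured as ATP luminescence with CellTiter-Glo after 30 min at room temperature.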

[18] = qHTS assay to identify small molecule agonists of the sonic hedgehog signaling (Shh) pathway - cell viability counter screen (AID 1259366); further: nearly all actives have a fitted effect of over 50% in size
Outline: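 NIH/3T3-derived Gli1-Luc reporter cells, 2,000 per well, received compound after 4 h and were treated about 23 h at 37C. Viability measured in the same wells by CellTiter-Fluor fluorescence after 1 h.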

[19] = qHTS assay to identify small molecule antagonists of the sonic hedgehog signaling (Shh) pathway - cell viability counter screen (AID 1259367); further: nearly all actives have a fitted effect of over 55% in size
Outline: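 CellTiter-Fluor signal in conditioned medium-stimulated 3T3 Gli1-Luc cells, 23 hr compound exposure, 37C.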

[20] = target: Androgen receptor (Homo sapiens) (UniProt P10275); experiment: qHTS assay to identify small molecule antagonists of the androgen receptor (AR) signaling pathway using the MDA cell line in the presence of 0.5 nM R1881 (AID 1259243); further: nearly all actives have a fitted effect of over 50% in size; further: potency means the concentration at half of the fitted maximal effect
Sequence of Androgen receptor (Homo sapiens) (P10275 whole entry, looked up): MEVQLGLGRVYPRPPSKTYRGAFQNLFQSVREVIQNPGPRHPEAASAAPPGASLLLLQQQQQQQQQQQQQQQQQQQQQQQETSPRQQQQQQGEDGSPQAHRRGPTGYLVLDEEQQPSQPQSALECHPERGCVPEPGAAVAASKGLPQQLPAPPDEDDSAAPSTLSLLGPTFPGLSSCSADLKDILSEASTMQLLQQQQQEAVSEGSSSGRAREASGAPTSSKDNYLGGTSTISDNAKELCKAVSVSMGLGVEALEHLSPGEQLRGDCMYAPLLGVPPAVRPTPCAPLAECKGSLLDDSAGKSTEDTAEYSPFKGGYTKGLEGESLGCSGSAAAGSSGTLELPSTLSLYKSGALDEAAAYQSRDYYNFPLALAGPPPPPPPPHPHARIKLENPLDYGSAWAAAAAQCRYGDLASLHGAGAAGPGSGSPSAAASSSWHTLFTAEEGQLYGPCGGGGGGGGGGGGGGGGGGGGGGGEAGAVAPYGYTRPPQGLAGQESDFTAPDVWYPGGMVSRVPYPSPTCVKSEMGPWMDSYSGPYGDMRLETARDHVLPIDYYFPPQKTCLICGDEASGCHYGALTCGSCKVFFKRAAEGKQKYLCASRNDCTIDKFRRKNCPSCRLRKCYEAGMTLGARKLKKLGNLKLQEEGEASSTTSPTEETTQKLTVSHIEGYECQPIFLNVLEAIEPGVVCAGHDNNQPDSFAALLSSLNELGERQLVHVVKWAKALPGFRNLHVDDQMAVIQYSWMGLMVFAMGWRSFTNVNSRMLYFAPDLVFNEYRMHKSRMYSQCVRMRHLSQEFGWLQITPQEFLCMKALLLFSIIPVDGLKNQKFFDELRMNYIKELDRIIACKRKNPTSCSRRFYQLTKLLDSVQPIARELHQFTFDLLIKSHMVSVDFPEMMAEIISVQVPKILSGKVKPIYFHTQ
Outline: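 MDA-kb2, MMTV-luc (AR/GR elements); 3,000 cells/well; cpd + 0.5 nM R1881 final; 16 hr 37C, 0% CO2; ONE-Glo 30 min RT; luminescence.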

C[C@@H]1CN(c2c(F)c(N)c3c(=O)c(C(=O)O)cn(C4CC4)c3c2F)C[C@H](C)N1
activity change, negative = cytotoxicity [1]: -2.5% [at 15.8 µM]
cytotoxicity increase [2]: 5.84% [at 15.8 µM]
cytotoxicity [3]: 5.9% [at 15.8 µM]
cytotoxicity increase [4]: -7.06% [at 15.8 µM]
cytotoxicity increase [5]: -0.635% [at 15.8 µM]
activity change, negative = cytotoxic [6]: 0.182% [at 15.8 µM]
activity change, negative = cytotoxicity [7]: 4.31% [at 15.8 µM]
activity change, negative = cytotoxicity [8]: 0.0014% [at 15.8 µM]
activity change [9]: -0.126% [at 15.8 µM, hits give high values]
activity change, negative = cytotoxicity [10]: 5.84% [at 15.8 µM]
cytotoxicity increase [11]: 0.794% [at 15.8 µM]
activity change, negative = cytotoxicity [12]: 1.55% [at 19 µM]
viability change, negative = cytotoxic [13]: 0.0147% [at 19 µM]
activity change, negative = inhibition [14]: -0.515% [at 19 µM]
outcome [15]: inactive
activity change, negative = inhibition [16]: -1.07% [at 19 µM]
activity change, negative = cytotoxicity [17]: 4.84% [at 19 µM]
viability change, negative = cytotoxic [18]: 1.22% [at 19 µM]
viability change, negative = cytotoxic [19]: 0.364% [at 19 µM]

COc1nc(C)nc(NC(=O)NS(=O)(=O)c2ccccc2OCCCl)n1
outcome [1]: inactive
Potency [2]: inactive
Potency [3]: inactive
Potency [4]: inactive
Potency [5]: inactive
outcome [6]: inactive
Potency [7]: inactive
Potency [8]: inactive
Potency [9]: inactive
Potency [10]: inactive
Potency [11]: inactive
Potency [12]: inactive
outcome [13]: inactive
Potency [14]: inactive
Potency [16]: inactive
outcome [17]: inactive
Potency [18]: inactive
Potency [19]: inactive

O=C(CCCl)NCc1ccccc1
outcome [1]: inactive
Potency [2]: inactive
Potency [3]: inactive
Potency [4]: inactive
Potency [5]: inactive
outcome [6]: inactive
Potency [7]: inactive
Potency [8]: inactive
Potency [9]: inactive
Potency [10]: inactive
Potency [11]: inactive
Potency [12]: inactive
outcome [13]: inactive
Potency [14]: inactive
Potency [16]: inactive
outcome [17]: inactive
Potency [18]: inactive
Potency [19]: inactive

CCOC(=O)c1cc(=O)c2c(OCC(COc3cccc4oc(C(=O)OCC)cc(=O)c34)OC(=O)[C@@H](N)CCCCN)cccc2o1
outcome [1]: inactive
Potency [2]: inactive
Potency [3]: inactive
Potency [4]: inactive
Potency [5]: inactive
outcome [6]: inactive
Potency [7]: inactive
Potency [8]: inactive
Potency [9]: inactive
Potency [10]: inactive
Potency [11]: inactive
Potency [12]: inactive
outcome [13]: inactive
Potency [20]: inactive
Potency [14]: inactive
Potency [16]: inactive
outcome [17]: inactive
Potency [18]: inactive
Potency [19]: inactive

CCN(CC)CC1CCCCN1CC(=O)N1c2ccccc2C(=O)Nc2cccnc21 (stereo not given)
outcome [1]: inactive
Potency [2]: inactive
Potency [3]: inactive
Potency [4]: inactive
Potency [5]: inactive
outcome [6]: inactive
Potency [7]: inactive
Potency [8]: inactive
Potency [9]: inactive
Potency [10]: inactive
Potency [11]: inactive
Potency [12]: inactive
outcome [13]: inactive
Potency [14]: inactive
outcome [15]: inactive
Potency [16]: inactive
outcome [17]: inactive
Potency [18]: inactive
Potency [19]: inactive

CN1CCN(C2=Nc3cc(F)ccc3Cc3ccccc32)CC1
outcome [1]: inactive
Potency [2]: inactive
Potency [3]: inactive
Potency [4]: inactive
Potency [5]: inactive
outcome [6]: inactive
Potency [7]: inactive
Potency [8]: inactive
Potency [9]: inactive
Potency [10]: inactive
Potency [11]: inactive
Potency [12]: inactive
outcome [13]: inactive
Potency [20]: 16.8 µM (active)
Potency [14]: inactive
Potency [16]: inactive
outcome [17]: inactive
Potency [18]: inactive
Potency [19]: inactive

CCCCC(CC)COC(=O)COc1cc(Cl)c(Cl)cc1Cl (stereo not given)
outcome [1]: inactive
Potency [2]: inactive
Potency [3]: inactive
Potency [4]: inactive
Potency [5]: inactive
outcome [6]: inactive
Potency [7]: inactive
Potency [8]: inactive
Potency [9]: inactive
Potency [10]: inactive
Potency [11]: inactive
Potency [12]: inactive
outcome [13]: inactive
Potency [14]: inactive
Potency [16]: inactive
outcome [17]: inactive
Potency [18]: inactive
Potency [19]: inactive
